Compound activity (PubChem BioAssay)
Rows were chosen to be rich in hits. Some 4.6% of all compounds tested hit in one or more screens of this group.
proKLK7 act = proKLK7 (human) activation, primary screen; P49862; purified proKLK7, EDANS-DABCYL substrate fluorescence; 100% is mature enzyme control, 0% vehicle; activation, % at 7 µM; hit rate 0.9% among 370,000;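 active = activation above the mean of all tested compounds plus 3 SD, computed per campaign excluding outliers beyond control limits, cut at about 13% in these data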
FAS TE block = blocks the thioesterase domain of human fatty acid synthase; hit rate 0.67% among 360,000; recombinant FAS-TE, OMFH fluorogenic substrate, fluorescence endpoint; inhibition, % at 15 µM;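 active = compounds whose normalised, plate-corrected inhibition of enzyme fluorescence in the single-dose primary screen is 50% or more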;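 also: 0% = DMSO with enzyme and 100% = substrate without enzyme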
NR3A LBD binder = NR3A (human) ligand-binding domain modulation; Tm shift relative to glycine control, % at 25 µM; NR3A LBD differential scanning fluorimetry, Tm shift; 0% = protein alone, 100% = glycine-bound protein; hit rate 2.5% among 340,000; AID 1259313;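 active = melting temperature shift of at least 10% of the positive control shift, at one fixed dose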
ADAM10 inh = inhibits human ADAM10; recombinant ADAM10, EDANS/DABCYL FRET peptide cleavage, 3 h; inhibition, % at 7 µM; hit rate 0.62% among 370,000; AID 720582;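 active = inhibition above a per-campaign cutoff equal to the mean of compounds falling between control-based bounds plus 3 SD, cut at about 20% in these data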;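 also: 0% = DMSO wells while the 100% control is not disclosed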
ADAM17 inh = inhibitors of human ADAM17; P78536; recombinant ADAM17, EDANS/DABCYL FRET peptide cleavage; inhibition, % at 6.95 µM; hit rate 0.83% among 370,000;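 active = inhibition above the mean of compounds lying between control limits plus 3 SD, set per campaign, cut at about 8.5% in these data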;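 also: 0% = DMSO-only wells as the low control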
ADAM10 confirm = confirmation of inhibitors of human ADAM10 | inhibition, % at 6.95 µM | shares compounds with ADAM10 inh | AID 743208 | hit rate 1% among 2,100 | ADAM10 QFRET peptide cleavage, EDANS fluorescence;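 active = inhibition above about 20% chosen separately for each screening run, limit read from the data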;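 also: 0% = DMSO wells and 100% = marimastat wells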
ADAM17 counter = ADAM17 inhibition, counter-screen for ADAM10 exosite hits; shares compounds with ADAM10 inh; ADAM17 QFRET peptide cleavage, EDANS fluorescence; inhibition, % at 6.95 µM; hit rate 0.5% among 2,100;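 active = mean triplicate inhibition above the solvent-only control wells' mean plus 3 SD, cut at about 12% in these data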;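 also: 0% = DMSO wells and 100% = marimastat wells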
ADAM10 counter = counter-screen for ADAM17 exosite inhibitors: inhibitors of human ADAM10. shares compounds with ADAM17 inh. recombinant ADAM10, EDANS/DABCYL FRET peptide cleavage, 3 h. inhibition, % at 6.95 µM. hit rate 47% among 2,900. AID 743256;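 active = mean inhibition over the triplicate runs exceeds the activity threshold set in the earlier primary screen, cut at about 20% in these data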;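 also: 0% = DMSO wells and 100% = marimastat wells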
ADAM17 confirm = human ADAM17 inhibition, confirmation | hit rate 65% among 2,900 | recombinant ADAM17, EDANS/DABCYL QFRET peptide cleavage | inhibition, % at 6.95 µM | shares compounds with ADAM17 inh;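 active = mean inhibition across replicates above the hit cutoff set in the primary screen, cut at about 8.5% in these data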;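 also: 0% = DMSO wells and 100% = marimastat wells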
* marks the source's active call; other numbers are inactive results.

`CN(C)c1cc(Nc2ccc(O)cc2)c([N+](=O)[O-])c2nonc12` gave proKLK7 act 0, FAS TE block 7, NR3A LBD binder 0, ADAM10 inh -3 and ADAM17 inh -3.
Screening CC(C)Cn1cnc2c(Sc3c([N+](=O)[O-])ncn3C)nc(N)nc21 returned proKLK7 act -1, FAS TE block -4, NR3A LBD binder 0, ADAM10 inh 13, ADAM17 inh 9.4*, ADAM10 counter 16 and ADAM17 confirm 8.
For O=C(COc1ccccc1)N1CCN(c2ccc([N+](=O)[O-])c(N3CCCCC3)c2)CC1 the results were proKLK7 act 0, FAS TE block 33, NR3A LBD binder -2, ADAM10 inh 13 and ADAM17 inh 7.
`Cc1ccc(C(=O)Nc2ccccc2-c2ccccc2)cc1S(=O)(=O)Nc1cccc(C)c1C` gave proKLK7 act -4, FAS TE block 37, NR3A LBD binder -13, ADAM10 inh 29*, ADAM17 inh 12*, ADAM10 confirm 17, ADAM17 counter 5, ADAM10 counter 40* and ADAM17 confirm 19*.
Screening CC(C)CNC(=O)C1CSCCS(=O)(=O)N1Cc1ccc(F)cc1 (stereo not given) returned proKLK7 act 0, ADAM10 inh 3 and ADAM17 inh 0.
Screening CCC(=O)N1CCc2cc(Br)c(S(=O)(=O)N3CCC(C(=O)NC(C)(C)C)CC3)cc21 returned proKLK7 act 0, ADAM10 inh -7 and ADAM17 inh -1.
COc1ccccc1CNC(=O)N1CCN(Cc2nc3ccccc3c(=O)[nH]2)CC1 was read as proKLK7 act 0, ADAM10 inh -4 and ADAM17 inh 6.
For O=C(NC(Cc1c[nH]c2ccccc12)C(=O)Nc1ccc(OC(F)(F)F)cc1)c1cccs1 (stereo not given) the results were proKLK7 act 1, FAS TE block 31, NR3A LBD binder 33*, ADAM10 inh 25*, ADAM17 inh 12*, ADAM10 confirm 12, ADAM17 counter 3, ADAM10 counter 59* and ADAM17 confirm 30*.
For O=C(NCC1CCCO1)c1nn2c(c1Cl)NC(c1ccc(F)cc1)CC2C(F)(F)F (stereo not given) the results were proKLK7 act 0, FAS TE block -3, NR3A LBD binder -1, ADAM10 inh 0 and ADAM17 inh -4.
For COc1ccc(OC)c(-c2csc(NC(=O)CSc3ccccc3)n2)c1 the results were proKLK7 act 0, FAS TE block 17, NR3A LBD binder 5, ADAM10 inh 20*, ADAM17 inh 10*, ADAM10 confirm 6, ADAM17 counter 2, ADAM10 counter 25* and ADAM17 confirm 11*.
For Cc1ccccc1NS(=O)(=O)c1cc(C(=O)Nc2cccc([N+](=O)[O-])c2)ccc1C the results were proKLK7 act 0, FAS TE block 40, NR3A LBD binder 24*, ADAM10 inh 27*, ADAM17 inh 11*, ADAM10 confirm 6, ADAM17 counter 2, ADAM10 counter 36* and ADAM17 confirm 22*.
Nn1c(SCc2ccc([N+](=O)[O-])cc2)nnc1-c1n[nH]c2c1CCC2 was read as proKLK7 act 0, ADAM10 inh -7 and ADAM17 inh -1.
Cc1cccc(-c2nc3ccccc3c(=O)n2NC(=O)/C=C/c2ccc([N+](=O)[O-])cc2)c1 was read as proKLK7 act -1, FAS TE block 26, NR3A LBD binder -4, ADAM10 inh 2 and ADAM17 inh 1.
CCC(NC(=O)c1ccc2c(c1)c(C)c(C)n2Cc1ccc(Cl)cc1)c1ccccc1 (stereo not given) was read as proKLK7 act -2, ADAM10 inh -2 and ADAM17 inh -6.
O=C(Nc1ccccc1)Nc1nc2ncccn2c1-c1ccc(F)cc1 was read as proKLK7 act 6, ADAM10 inh -50 and ADAM17 inh -12.
Screening COC(=O)[C@]12C[C@H](CC(=O)N3CCN(C(=O)C4CC4)CC3)C(=O)N(CCc3ccc(OC)c(OC)c3)C1=C[C@H](COCc1ccccc1)O[C@@H]2C returned proKLK7 act 0, ADAM10 inh 2 and ADAM17 inh -2.
Screening CCC[C@H]1[C@@H](OC(=O)NCc2ccc(C)cc2)CC[C@@]23CCCN2C(=O)CCC[C@@H]13 returned ADAM10 inh -1 and ADAM17 inh -3.
Screening COc1ccc(NC(=O)COC(=O)CCCOc2ccc(Cl)cc2Cl)cc1 returned proKLK7 act 1, FAS TE block 24, NR3A LBD binder 27*, ADAM10 inh 24*, ADAM17 inh 10*, ADAM10 confirm 7, ADAM17 counter 2, ADAM10 counter 19 and ADAM17 confirm 8.
Screening COc1ccc(-n2c(SCC(=O)NNC(=S)Nc3ccccc3)nc3ccccc3c2=O)cc1 returned proKLK7 act 0, ADAM10 inh 26*, ADAM17 inh 12*, ADAM10 confirm 2, ADAM17 counter 0, ADAM10 counter 12 and ADAM17 confirm 8.6*.
Screening Cc1nc2ccc(NC(=O)c3ccc(S(=O)(=O)N(C)c4ccccc4)cc3)cc2s1 returned proKLK7 act 1, FAS TE block 21, NR3A LBD binder -4, ADAM10 inh 29*, ADAM17 inh 16*, ADAM10 confirm 6, ADAM17 counter 2, ADAM10 counter 18 and ADAM17 confirm 13*.
Screening CN(Cc1ccccc1)c1ccc(C(CC(N)=O)NC(=O)c2ccc(Br)cc2)cc1[N+](=O)[O-] (stereo not given) returned proKLK7 act 1, FAS TE block 20, NR3A LBD binder -3, ADAM10 inh 38*, ADAM17 inh 15*, ADAM10 confirm 6, ADAM17 counter 1, ADAM10 counter 21* and ADAM17 confirm 13*.
NS(=O)(=O)c1ccc(NCc2cc(Cl)ccc2OCc2ccccc2F)cc1 was read as proKLK7 act 0, FAS TE block 24, NR3A LBD binder 7, ADAM10 inh 31*, ADAM17 inh 14*, ADAM10 confirm 11, ADAM17 counter 4, ADAM10 counter 47* and ADAM17 confirm 21*.
For O=C(c1ccc(C(F)(F)F)cc1)N1CCC(=O)N([C@H](COCc2ccc(C(F)(F)F)cc2)Cc2ccccc2)CC1 the results were proKLK7 act 0, FAS TE block 25, ADAM10 inh 28*, ADAM17 inh 12*, ADAM10 confirm 8, ADAM17 counter 2, ADAM10 counter 28* and ADAM17 confirm 16*.
